Screening results: PubChem BioAssay, Broad Institute
Wnt act: activators of Wnt/beta-catenin signaling; Wnt/beta-catenin reporter cell assay, activator, plate reader; activation, % at 9.35 µM; 300,000 compounds, 1.2% hits; AID 743398; in the data active = activation above about 30%, passing the limit was not always enough; inconclusive = no clear call, values can overlap the other calls;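 also: 0% = neutral control wells and 100% = positive control wells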
MITF TRPM1 HTS: increases MITF-driven TRPM1 promoter luciferase signal; SK-MEL-5 TRPM1-promoter luciferase, 24 h; % of positive control, neutral wells = 0; activation, % at 12.5 µM; 300,000 compounds, 0.75% hits;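 active = mean activation of at least 80% with every replicate also reaching 80%; inconclusive = mean reaches 80% but some replicate falls short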;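 also: 0% = neutral control wells and 100% = parthenolide positive control wells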
PfHsp90 yeast 2: inhibits growth of yeast expressing Plasmodium falciparum Hsp90; S. cerevisiae expressing PfHsp90, BacTiter-Glo ATP, 48 h; yeast lacking PDR1 and PDR3 efflux regulators; inhibition, % at 9.4 µM; 310,000 compounds, 0.32% hits;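 active = every replicate shows inhibition above about 80%, whatever the replicate mean, limit read from the data; inconclusive = mean inhibition reaches the set limit but some replicate falls short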;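 also: 0% = DMSO neutral controls and 100% = 20 µM radicicol positive controls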
TRPM1 prom inh: reduces MITF-dependent TRPM1 promoter luciferase signal; inhibition, % at 12.5 µM; SK-MEL-5 TRPM1 promoter luciferase, 24 h; 330,000 compounds, 0.83% hits;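 active = mean inhibition across replicates of 60% or more, whatever share of single replicates reaches that level; inconclusive = some that reach 60%, reason not given; inactive = mean inhibition across replicates below 60%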
Glyco luc inh: blocks N-linked glycosylation in D54 reporter cells. D54 ERlucT glycosylation luciferase reporter, 24 h; percent of 100 nM tunicamycin response. reporter increase, % at 12.5 µM. 360,000 compounds, 0.23% hits;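 active = mean luciferase reporter signal, scaled so untreated is 0 and the glycosylation-blocking control 100, at or above a set limit in every replicate; inconclusive = mean reaches the limit but not every replicate does; inactive = mean below the limit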;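 also: luciferase carries N-glycosylation sites so blocking glycosylation raises the light; 0% = median of neutral control wells and 100% = median of 100 nM tunicamycin wells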
NSD2 inh: blocks human histone methyltransferase NSD2; O96028; NSD2 peptide methylation, AlphaScreen, 120 min; inhibition, % at 12.5 µM; 310,000 compounds, 0.54% hits; AID 743445; in the data active = inhibition above about 50%
Target sequence (O96028 whole entry, looked up): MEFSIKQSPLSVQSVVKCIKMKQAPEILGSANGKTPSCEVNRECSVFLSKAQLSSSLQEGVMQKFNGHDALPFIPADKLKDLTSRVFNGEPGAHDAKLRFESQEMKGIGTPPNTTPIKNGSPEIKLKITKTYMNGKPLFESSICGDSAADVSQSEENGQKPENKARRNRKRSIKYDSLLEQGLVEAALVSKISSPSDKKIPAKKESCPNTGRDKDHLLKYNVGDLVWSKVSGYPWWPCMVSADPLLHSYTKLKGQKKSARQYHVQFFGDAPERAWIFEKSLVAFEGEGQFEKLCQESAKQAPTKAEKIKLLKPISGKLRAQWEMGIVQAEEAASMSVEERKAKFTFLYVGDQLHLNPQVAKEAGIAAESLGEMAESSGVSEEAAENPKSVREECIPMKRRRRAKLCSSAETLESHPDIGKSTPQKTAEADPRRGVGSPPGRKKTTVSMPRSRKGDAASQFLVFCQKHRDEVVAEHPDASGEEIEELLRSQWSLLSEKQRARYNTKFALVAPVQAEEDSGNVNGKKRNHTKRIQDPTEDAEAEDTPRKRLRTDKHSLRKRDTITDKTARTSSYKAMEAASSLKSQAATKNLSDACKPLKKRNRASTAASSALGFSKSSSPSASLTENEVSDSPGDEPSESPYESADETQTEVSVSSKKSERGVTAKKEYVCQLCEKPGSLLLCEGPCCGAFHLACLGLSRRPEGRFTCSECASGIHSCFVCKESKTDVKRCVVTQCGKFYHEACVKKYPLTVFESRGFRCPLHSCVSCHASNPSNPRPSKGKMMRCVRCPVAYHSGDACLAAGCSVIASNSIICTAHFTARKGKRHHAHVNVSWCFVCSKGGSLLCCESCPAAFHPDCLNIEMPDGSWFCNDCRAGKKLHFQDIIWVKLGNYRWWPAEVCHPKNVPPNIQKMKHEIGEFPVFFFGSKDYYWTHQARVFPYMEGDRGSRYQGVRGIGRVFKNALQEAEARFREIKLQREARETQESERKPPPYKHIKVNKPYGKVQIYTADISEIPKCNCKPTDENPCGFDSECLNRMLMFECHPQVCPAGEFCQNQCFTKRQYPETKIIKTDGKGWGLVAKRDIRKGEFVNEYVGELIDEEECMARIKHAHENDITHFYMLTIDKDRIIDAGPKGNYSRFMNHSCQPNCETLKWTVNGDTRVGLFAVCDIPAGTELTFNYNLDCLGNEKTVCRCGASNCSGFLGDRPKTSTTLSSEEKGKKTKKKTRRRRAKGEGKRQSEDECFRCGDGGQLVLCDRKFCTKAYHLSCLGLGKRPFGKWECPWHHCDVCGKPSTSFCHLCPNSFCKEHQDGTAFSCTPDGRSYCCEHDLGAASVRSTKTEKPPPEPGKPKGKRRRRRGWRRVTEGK
An asterisk follows results filed as active; ? = inconclusive; nt = no result shown. Sampled rows, rich in hits. Any-hit rate of the full collection: about 2.9%.

SMILES	Wnt act	MITF TRPM1 HTS	PfHsp90 yeast 2	TRPM1 prom inh	Glyco luc inh	NSD2 inh
COc1ccc(-c2cc(-c3cc(OC)ccc3O)[nH]n2)cc1	nt	nt	nt	-31	-4	4
O=c1c2ccccc2cnn1Cc1nnc(-c2cccs2)o1	0	6	-8	-7	-1	0
COc1ccc(C(=O)/C=C/c2ccc(OC)c(O)c2)c(F)c1	nt	7	19	-7	55*	14
O=C1C(=O)N(Cc2ccc(-c3ccc(Cl)nc3)cc2)c2ccc(OC(F)(F)F)cc21	nt	nt	nt	nt	nt	-2
O=C(Nc1ccccc1F)O[C@@H]1CC[C@@]23CCCN2C(=O)CCC[C@H]3C1	nt	nt	nt	nt	nt	-2
CC(C)N1CCN(c2ccc(OC[C@H]3CO[C@](Cn4cncn4)(c4ccc(Cl)cc4Cl)O3)cc2)CC1	1	12	101*	-8	-1	nt
COc1ccc(N=Cc2c(O)[nH]c3ccccc23)cc1	59*	50	23	-74	-8	1
CC[C@@]1(c2ccccc2OC)ON(c2ccccc2C(F)(F)F)C1=O	-2	-51	-10	52	43*	nt
COc1ccc(OC)c(/C=N/N(C)c2ccccc2)c1	nt	96*	-12	-105	-2	0
O=C(Nc1nc(-c2ccccn2)cs1)c1ccc([N+](=O)[O-])o1	6	-60	3	61*	13	7
Cc1cccc(NC2=C/C(=N/S(=O)(=O)c3cccs3)c3ccccc3C2=O)c1	10	-100	-4	102*	-17	-2
Cc1ccc(NC(=O)c2cc(NC(=O)c3ccco3)ccc2N2CCOCC2)cc1	-2	9	21	-8	8	1
Cc1nc2ccccn2c1P(=O)(c1ccccc1)c1ccccc1	nt	nt	nt	nt	nt	-3
O=C(Nc1ccc(Cl)cc1Cl)c1ccc2c(=O)n3c(nc2c1)CCC3	42*	?	nt	-101	-2	0
CCOC(=O)C1=C(COC(=O)c2cccc(N(C)C)c2)NC(=O)NC1C (stereo not given)	38*	78	1	-75	-1	2
O=C(NC1CCCCCC1)c1cc2c(=O)n3ccccc3nc2s1	11	91*	21	-82	2	2
CCN(CC)CCNC(=O)C1CCN(S(=O)(=O)c2c(C)noc2/C=C/c2ccccc2F)CC1	-5	-78	-3	77*	0	8
O=C(/C=C/c1ccc2c(c1)OCO2)Nc1nc(-c2ccccc2)cs1	nt	-13	-13	14	0	5
CCOC(=O)c1cc(-c2ccc(N)cc2)sc1N	nt	49	nt	-50	-5	3
CCCCN1C(=O)/C(=C/C=C2\SCCN2C)SC1=S	11	92*	14	-92	1	5
O=C(N/N=C/c1c(O)ccc2ccccc12)c1cccnc1	-4	-39	-7	49	-8	-2
Cc1ccccc1-n1nnnc1SCC(=O)N(C)C1CCS(=O)(=O)C1 (stereo not given)	-2	-3	-21	4	0	-6
CCN(CC)CCNc1ccc(CO)c2oc3ccccc3c(=O)c12	3	nt	nt	nt	43*	19
CC12CC3CC(C)(C1)CC(C(=O)NC1=NCCS1)(C3)C2	-6	nt	3	17	-2	-4
COc1ccc(C(=O)CCc2ccccc2)cc1	14	98*	17	-90	-2	-4
SMILES	Wnt act	MITF TRPM1 HTS	PfHsp90 yeast 2	TRPM1 prom inh	Glyco luc inh	NSD2 inh
COc1ccccc1OCC(=O)Nc1ccc(S(=O)(=O)N2CCN(C)CC2)cc1	0	13	10	-12	-1	4
COc1ccc(/C=C/C(=O)c2ccc(Cl)s2)cc1O	nt	nt	9	-66	28*	9
C#CCN1C(=O)S/C(=C\c2ccc(N3CCOCC3)cc2C)C1=O	56*	72	11	-66	-2	0
O=S(=O)(c1c(F)cccc1F)N(CCc1ccc(F)cc1)C[C@@H](O)COCc1ccccc1	-3	-3	120*	2	-5	nt
Cc1ccc(NC(=O)c2ccccc2NC(=O)c2cccs2)cc1	7	19	5	-18	-2	-5
COc1ccc(-c2cc(N)n(S(=O)(=O)c3c(F)c(F)c(F)c(F)c3F)n2)cc1OC	-4	-97	-11	98*	4	2
CC(=O)N1CCN(c2ccc(N3CCN(C(C)=O)[C@@H](C)C3)c(C)c2)[C@H](C)C1	-2	nt	nt	nt	nt	nt
O=C(Nc1ccc2c(c1)CCC2)c1cc(F)cc(F)c1	1	83*	13	-82	1	-1
Cc1noc(C)c1COC(=O)c1cccnc1Cl	-3	1	-1	-2	2	-11
CC1CC1C(=O)OCc1cc(=O)n2cc(Br)ccc2n1 (stereo not given)	41*	80	-1	-71	-6	-3
CCOC(=O)c1cnn2c(C)cc(-c3ccccc3)nc12	43*	nt	nt	-39	-4	-3
COc1cccc2sc(N(C)c3ccccc3)nc12	65*	57	-8	-51	-12	-1
CNc1cc(C)c(C#N)c2nc3ccccc3n12	1	nt	-4	-12	3	-1
Cc1ccc(/C(N)=N/OC(=O)Cc2cccs2)cc1	nt	111*	28	-109	-1	1
Cc1ccc(/C=C(\C#N)C(=O)NCC2CCCO2)o1 (stereo not given)	78*	10	-9	-8	1	6
COC(=O)c1cc2c(c3c4cc(OC)ccc4n(S(=O)(=O)c4cccc(C)c4)c13)C(=O)N(Cc1ccc(N(C)C)cc1)C2	-4	nt	nt	nt	nt	nt
CCOc1ccc(NC(=O)c2ccc3c(c2)N(C)CCS3)cc1	37*	nt	nt	nt	-3	-2
NC(=NCc1ccco1)NC(=O)c1ccc(Cl)cc1	3	92*	-11	-95	0	5
Cc1ccc(C)c(NC(=O)C2CCCN2S(=O)(=O)c2cccc3cccnc23)c1 (stereo not given)	nt	nt	nt	nt	nt	-2
Cn1cc(CC(=O)Nc2ccc(Oc3cccnc3)cc2)c2ccccc21	1	nt	nt	nt	nt	1
Oc1c(C(Nc2ccccn2)c2ccccn2)ccc2cccnc12 (stereo not given)	76*	-70	4	71*	-9	7
Cn1c(-c2ccccc2)c(/C=N/NC(=O)c2ccc(O)cc2)c2ccccc21	29	1	-18	0	54*	1
CS(=O)(=O)NN1C(=O)c2ccccc2NC1c1c[nH]c2ccccc12 (stereo not given)	11	-17	9	16	0	nt
COc1ccccc1N1C(=O)c2cccc3cccc(c23)C1=O	0	nt	0	2	0	-3
